High-throughput results as filed in PubChem.
Compounds with a hit are over-represented: about 19% of the library has one in this group of screens.
DT40 TDP1 no CPT: qHTS for Inhibitors of human tyrosyl-DNA phosphodiesterase 1 (TDP1): qHTS in cells in absence of CPT; hit rate 15% among 420,000; DT40 Tdp1-/- hTDP1 cells, no CPT, ATP luminescence, 48 h; Potency, µM (titrated, usually from 46.2 µM), for the others: at the top dose activity change, negative = growth inhibition, most hits filed as inhibitors; note: potency is the fitted concentration of half-maximal effect; nearly all actives have a fitted effect of over 55% in size
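Luminescent ATP content (CellTiter-Glo) served as the growth readout. Knockout chicken DT40 cells expressing human TDP1 were exposed to compounds without camptothecin for a minimum 48 hr at 37 °C.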
HT1080-NT tox: kills 2HG-producing HT-1080-NT fibrosarcoma cells; HT-1080-NT fibrosarcoma viability, CellTiter-Glo ATP luminescence, 48 h; Potency, µM (highest dose often 46.1 µM), for inactives: top-dose activity, negative = less viability, hits mostly cytotoxic; hit rate 1.6% among 360,000; AID 686970;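 note: NT is the 2HG producing partner of a matched IDH1 knockdown line; potency is the fitted concentration of half-maximal effect; 0% = DMSO-treated cells and -100% = media-only wells without cells; nearly all actives have a fitted effect of over 55% in size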
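HT-1080-NT fibrosarcoma cells (2HG-overproducing), 750 cells/well in RPMI with 5% FBS, dosed after 2 h and incubated 48 h at 37C. CellTiter-Glo luminescence normalized to DMSO and no-cell wells; concentration-response curves fitted and classed.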
IL1B secr inh: blocks inflammasome-driven IL-1 beta release; THP-1 LPS/ATP IL-1B secretion, AlphaLISA, 16 h; active compounds read low; activity change, % at 57.5 µM; hit rate 4.7% among 360,000; in the data active = activity change below about -50%; inconclusive = mostly about -30% to -49%
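Secreted IL-1B measured by AlphaLISA bead assay after 16 h compound exposure of THP-1 cells; compounds (final up to 57.5 uM) added 1 h before LPS (250 ng/mL) and ATP (1.25 mM) stimulation; lower signal means less secretion.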
HT1080 IDH1KD tx: HT-1080 IDH1 knockdown cell toxicity (counter line). HT-1080 IDH1 knockdown viability, ATP luminescence, 48 h. Potency, µM (doses to about 46.1 µM), without a hit: at the top dose activity, negative = toxicity, hits mostly cytotoxic. hit rate 2% among 360,000;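 note: potency is the fitted concentration of half-maximal effect; 0% = DMSO wells and -100% = cell-free medium wells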
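After a 2 h attachment period, IDH1KD HT-1080 cells took pin-transferred compound for 48 h at 37 °C; ATP-based luminescence after 10 min room-temperature reagent incubation reported viability.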
DT40 TDP1 CPT: DT40-hTDP1 cell growth loss with CPT; chicken DT40 Tdp1-/-;hTDP1 cells + 20 nM CPT, ATP luminescence, 48 h; Potency, µM (titrated, usually from 46.2 µM), for the others: top-dose activity change, negative = growth inhibition, usual class: inhibitors; hit rate 12% among 420,000; note: potency is the fitted concentration of half-maximal effect; nearly all actives have a fitted effect of over 55% in size
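Chicken DT40 Tdp1-/- cells complemented with human TDP1, 400 cells/well, exposed to compounds plus 20 nM camptothecin for at least 48 h at 37 C; viability read as ATP content by CellTiter-Glo luminescence.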
* marks the source's active call; other numbers are inactive results; ? = inconclusive; / = no result shown; ! = a repeat was not active. Unless noted, calls come from the whole dose curve; as a rule, active = well fitted curve in the direction sought with a large enough effect; inconclusive = small, poorly fitted or top-dose-only effect, or another doubt; inactive = no such curve, though single readings can be large; an effect the other way counts as inactive or inconclusive. Unless noted, % is set by controls: 0 for no effect and ±100 for the full control effect.

SMILES | DT40 TDP1 no CPT | HT1080-NT tox | IL1B secr inh | HT1080 IDH1KD tx | DT40 TDP1 CPT
CNCCC(Oc1ccccc1OC)c1ccccc1 (centres undefined) | 23.1µM*! | -1.0% | -13.3 | -4.0% | 13µM*!
O=C1OCCC1Sc1nnc(-c2ccc(Cl)cc2Cl)o1 (centres undefined) | -15.9% | 10.2% | 14.0 | 13.3% | 11.1%
COC(=O)c1ccc2nc(-c3ccc(OC)c(OC)c3)c(CC3CCCCC3)n2c1 | 18.4µM* | -15.4% | 27.5 | -9.2% | ?
Cc1ccc(C)c(OCC(=O)Nc2ccc3c(c2)OCO3)c1C | 18.4µM* | -15.0% | 5.0 | -26.9% | ?
O=C1N[C@@H](Cc2ccccc2)COC(=O)[C@@H](Cc2ccc(F)cc2)CC/C=C/C[C@H]1CC(=O)N(CCO)Cc1ccccc1 | 6.51µM* | ? | -21.4 | ? | ?
CC(=O)c1cc2c(cc1NC(=O)CSc1nc3ccc(C)cc3[nH]1)OCO2 | ? | -23.7% | -74.2* | -25.5% | -10.3%
CCCCn1c(N2CCC(Cc3ccccc3)CC2)nc2c1c(=O)[nH]c(=O)n2C | 20.6µM* | ? | ? | ? | 23.1µM*
O=C(CCl)Nc1cc(-c2ccccc2)nn1-c1ccccc1 | 3.26µM* | 5.01µM* | -105.2* | 1.58µM* | 5.17µM*
O=C(NCCCN1CCCC1)c1ccc(CS(=O)(=O)c2c(Cl)cccc2Cl)o1 | -5.5% | -1.8% | 2.6 | -1.4% | -7.8%
CCOc1cccc(CC(=O)N2CCc3c([nH]c4ccccc34)C2c2ccc(Cl)cc2)c1OCC (centres undefined) | 14.6µM* | / | / | / | 10.3µM*
COc1cc(C2C(C(=O)Nc3ccccc3)=C(C)Nc3nnnn32)cc(OC)c1OC (centres undefined) | 11.6µM* | / | / | / | 4.9%
CCCOc1ccc(/C=C/c2[nH]c(=O)[nH]c(=O)c2[N+](=O)[O-])cc1OCC | 4.0% | 7.1% | -5.4 | -0.8% | 27.0%
C#CCN(C[C@@H]1[C@@H](OC(=O)NC2CC2)[C@@H](OC(=O)NC2CC2)Cn2c(=O)n(CCCCCC)c(=O)n21)S(=O)(=O)c1ccc(C)cc1 | 18.4µM* | -18.5% | -1.2 | -13.7% | ?
CCc1ccc(C(C(=O)NC2CCCC2)N(CCOC)C(=O)CCC(=O)Nc2cc(C)on2)cc1 (centres undefined) | -15.2% | -16.9% | -14.7 | 6.1% | 1.4%
O=C(/C=C/c1ccccc1)Nc1cccnc1 | -21.7% | 14.4% | -5.9 | 0.1% | -3.9%
O=C1CCCN1CCc1cccc2ccccc12 | ? | 3.5% | -1.3 | 12.2% | ?
N#Cc1cccc(NC(=O)COC(=O)c2ccc[n+]([O-])c2)c1 | -6.2% | 1.6% | 10.1 | 15.1% | 16.5%
CC(C)(C)C1CCC(=NNC(=O)c2ccccc2-n2cccc2)CC1 (centres undefined) | -5.3% | 9.4% | 12.9 | 1.6% | 8.4%
O=S(=O)(c1ccccc1)N1N=C(c2ccc(Cl)cc2)CC1c1ccco1 (centres undefined) | ? | -1.8% | -9.6 | -27.3% | ?
CCC(C)N(C(=O)CSc1nc(-c2cccs2)nc2ccccc12)C1CCS(=O)(=O)C1 (centres undefined) | 16.4µM* | -23.2% | -82.8* | ? | ?
CCN(CC(=O)Nc1ccc(NC(C)=O)cc1)C(=O)COc1ccccc1-c1ccccc1 | -11.4% | -7.2% | -6.4 | -4.2% | -20.9%
COc1ccc(C(O)P(=O)(OCC(C)C)OCC(C)C)c(OC)c1 (centres undefined) | -2.7% | 12.7% | 14.2 | 10.6% | 0.0%
CCOC(=O)c1ccc(NC(=O)c2ncn3c2C(=O)NC[C@@H]3C)cc1 | ? | 9.2% | -19.3 | -7.8% | ?
COc1ccc(COc2cc(-c3cccc(OC)c3)nc3ccc(NC(=O)c4ccc(C)cc4)cc23)cc1 | 13µM* | 13µM* | 71.7 | 13µM* | ?
Cc1cc(C(=O)COC(=O)c2n[nH]c3ccccc23)c(C)n1CC1CCCO1 (centres undefined) | ? | -2.4% | 6.2 | -17.2% | -19.3%
SMILES | DT40 TDP1 no CPT | HT1080-NT tox | IL1B secr inh | HT1080 IDH1KD tx | DT40 TDP1 CPT
COc1cccc(-c2nc(N)nc(SC)c2C#N)c1 | -17.1% | -0.2% | -21.2 | -0.4% | 2.8%
COc1ccccc1CCNC(=O)CCc1c(C)c2cc3c(C)c(C)oc3cc2oc1=O | 16.4µM* | / | / | / | 18.4µM*
Cc1cccc(N(Cc2cc3ccccc3[nH]c2=O)C(=O)c2ccco2)c1C | -83.7% | 16.3% | -6.4 | 7.8% | 25.9µM*
CCc1ccc(C2c3[nH]c4ccccc4c3CCN2C(=O)CNC(N)=O)cc1 (centres undefined) | -7.5% | -9.4% | -57.0* | -19.0% | -13.5%
COc1ccc(C2C(C(=O)Nc3ccccc3)=C(C)Nc3nc(-c4ccccc4)nn32)cc1OC (centres undefined) | -19.0% | / | / | / | -29.0%
CC1CCN(Cc2nnnn2CCCC(=O)N(C)C2CCOC2)CC1 (centres undefined) | 17.8% | 6.3% | 0.5 | 12.7% | -21.1%
